From PubChem BioAssay (NCATS)
Results filed as inconclusive are left out. Unmarked numbers belong to inactive results. Activity calls are given as the source filed them. Calls follow the shape of the full dose curve.

What follows are molecules tested against Atrial natriuretic peptide receptor 1 (Homo sapiens) (UniProt P16066) (assay: Natriuretic polypeptide receptor (hNpr1) antagonism - Pilot screen (AID 1347049;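 also: HEK293 cells with hNpr1 and GloSensor cGMP luciferase stimulated by 0.1 nM hNppA; agonist-evoked cGMP luminescence read 20 min after hNppA addition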; also: potency is read from the fitted curve at half-maximal effect)). Settings: hNpr1 cells, antagonist mode cGMP read-out; series mostly up to 57.5 µM; activity change, negative = inhibition: at the top concentration.
Sequence of Atrial natriuretic peptide receptor 1 (Homo sapiens) (P16066 whole entry, looked up): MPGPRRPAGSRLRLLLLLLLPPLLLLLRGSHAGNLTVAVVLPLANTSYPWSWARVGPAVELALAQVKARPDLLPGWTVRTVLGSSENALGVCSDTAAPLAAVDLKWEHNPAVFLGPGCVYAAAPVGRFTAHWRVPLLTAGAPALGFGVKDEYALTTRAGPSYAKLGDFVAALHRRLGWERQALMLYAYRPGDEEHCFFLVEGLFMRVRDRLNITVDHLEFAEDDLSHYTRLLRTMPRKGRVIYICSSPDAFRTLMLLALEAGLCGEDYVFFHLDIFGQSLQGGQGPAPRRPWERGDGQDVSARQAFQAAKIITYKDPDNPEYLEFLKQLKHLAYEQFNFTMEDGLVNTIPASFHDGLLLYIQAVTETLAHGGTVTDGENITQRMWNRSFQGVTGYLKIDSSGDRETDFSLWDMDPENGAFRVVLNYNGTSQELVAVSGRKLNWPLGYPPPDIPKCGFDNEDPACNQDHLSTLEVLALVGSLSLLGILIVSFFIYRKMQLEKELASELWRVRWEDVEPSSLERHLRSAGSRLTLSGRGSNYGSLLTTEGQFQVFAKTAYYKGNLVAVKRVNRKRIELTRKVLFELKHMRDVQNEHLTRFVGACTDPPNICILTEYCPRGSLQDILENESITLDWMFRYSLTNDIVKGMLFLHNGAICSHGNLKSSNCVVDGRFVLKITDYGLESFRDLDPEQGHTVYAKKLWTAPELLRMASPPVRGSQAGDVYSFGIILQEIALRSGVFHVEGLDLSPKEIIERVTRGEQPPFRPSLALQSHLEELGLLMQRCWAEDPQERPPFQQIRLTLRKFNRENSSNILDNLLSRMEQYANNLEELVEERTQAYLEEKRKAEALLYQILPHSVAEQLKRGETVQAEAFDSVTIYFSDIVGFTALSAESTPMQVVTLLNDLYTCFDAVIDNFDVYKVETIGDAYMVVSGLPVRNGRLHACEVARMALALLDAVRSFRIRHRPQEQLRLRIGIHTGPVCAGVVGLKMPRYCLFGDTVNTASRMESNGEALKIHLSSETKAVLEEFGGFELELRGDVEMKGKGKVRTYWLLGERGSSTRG
In short: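 Cells expressing receptor plus cGMP biosensor are seeded and incubated overnight at 37C, then loaded with GloSensor reagent (2% final) at room temperature for 2 h. Library compounds go on for 30 min. A pre-read precedes agonist (hNppA, 0.1 nM final) and a 20-min readout.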
% is scaled to controls: 0 for no effect and ±100 for the full control effect.

Compound	activity change, negative = inhibition [%]	Potency
N#C/C(=C\c1ccc(O)c(O)c1)C(=O)NCc1ccccc1	-0.597	–
NCCNC(=O)c1ncsc1-c1cccc(F)c1	16.3	–
OC[C@H]1O[C@@H](n2cnc3c(Nc4ccccc4)ncnc32)[C@H](O)[C@@H]1O	13.8	–
OC[C@H]1O[C@@H](n2cnc3c(NC4CCCCC4)ncnc32)[C@H](O)[C@@H]1O	-1.68	–
C[N+](C)(CCCCCC[N+](C)(C)CCCN1C(=O)c2cccc3cccc(c23)C1=O)CCCN1C(=O)c2cccc3cccc(c23)C1=O	2.97	–
NCCCS(=O)(=O)O	4.46	–
O=C1O/C(=C/Br)CCC1c1cccc2ccccc12 (centres undefined)	–	19 µM (active)
O=C1/C(=C/c2ccsc2)CC/C1=C\c1cccs1	–	6.01 µM (active)
C=C[C@H]1CN2CC[C@@H]1C[C@@H]2[C@@H](O)c1ccnc2ccc(OC)cc12	3.8	–
NC(N)=NC(=O)c1nc(Cl)c(N2CCCCCC2)nc1N	0.159	–

These molecules were tested against Atrial natriuretic peptide receptor 2 (Homo sapiens) (UniProt P20594) (assay: Natriuretic polypeptide receptor (hNpr2) antagonism - Pilot subtype selectivity assay (AID 1347050)). Settings: NPR2-expressing cells, cGMP antagonist-mode read-out; series mostly up to 38.3 µM; activity change, negative = inhibition: at the top concentration.
Sequence of Atrial natriuretic peptide receptor 2 (Homo sapiens) (P20594 whole entry, looked up): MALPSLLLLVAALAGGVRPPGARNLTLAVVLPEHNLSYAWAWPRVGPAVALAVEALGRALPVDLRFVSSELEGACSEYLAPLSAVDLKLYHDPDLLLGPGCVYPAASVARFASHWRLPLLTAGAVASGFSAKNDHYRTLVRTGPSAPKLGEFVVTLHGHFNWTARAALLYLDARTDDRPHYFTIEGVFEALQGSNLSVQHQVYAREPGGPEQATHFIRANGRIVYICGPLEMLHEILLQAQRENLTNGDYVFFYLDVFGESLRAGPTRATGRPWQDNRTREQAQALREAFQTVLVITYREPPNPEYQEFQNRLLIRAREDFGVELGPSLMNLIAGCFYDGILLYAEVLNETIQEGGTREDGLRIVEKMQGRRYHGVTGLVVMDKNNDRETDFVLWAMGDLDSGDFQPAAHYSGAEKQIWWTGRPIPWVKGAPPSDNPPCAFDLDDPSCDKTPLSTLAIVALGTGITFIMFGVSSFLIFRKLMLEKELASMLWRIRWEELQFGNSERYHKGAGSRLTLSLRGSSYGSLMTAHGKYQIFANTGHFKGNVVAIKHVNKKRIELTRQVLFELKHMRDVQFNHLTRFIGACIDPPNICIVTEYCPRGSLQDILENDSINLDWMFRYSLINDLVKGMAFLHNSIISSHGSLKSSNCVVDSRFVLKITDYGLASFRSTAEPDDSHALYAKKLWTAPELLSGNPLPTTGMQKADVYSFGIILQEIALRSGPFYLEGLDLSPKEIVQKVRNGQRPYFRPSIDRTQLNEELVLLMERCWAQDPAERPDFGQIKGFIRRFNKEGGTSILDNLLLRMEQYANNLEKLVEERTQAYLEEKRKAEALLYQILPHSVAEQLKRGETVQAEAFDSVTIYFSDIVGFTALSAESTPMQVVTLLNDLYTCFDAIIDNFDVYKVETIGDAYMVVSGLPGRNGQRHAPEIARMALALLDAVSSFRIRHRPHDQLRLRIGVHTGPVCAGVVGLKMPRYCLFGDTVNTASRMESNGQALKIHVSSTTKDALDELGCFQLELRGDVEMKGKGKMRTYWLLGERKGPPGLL
In short: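 Read-out: GloSensor luminescence (CCD imager), baseline vs post-stimulation. HEK293 cells expressing hNpr2; compounds pre-incubated 30-50 min at ambient temperature; hNppC 1 nM final, 20 min.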

Compound	activity change, negative = inhibition [%]
CCCCCCCCc1ccc(-c2ccc(C(=O)O)cc2)cc1	-15.7
CCc1c(C(=O)NCCc2ccc(N3CCCCC3)cc2)[nH]c2ccc(Cl)cc12	1.02
Cc1ccc(C(=O)O[C@H](C(=O)O)[C@@H](OC(=O)c2ccc(C)cc2)C(=O)O)cc1 (tested in a mixture with another compound)	-4.62
Cc1cc(NC(=O)Nc2ccc3c(ccn3C)c2)sn1	-9.34
COc1ccc2c(c1)CCC1C2CC[C@@]2(C)C1CC[C@@H]2NCCCCCCN1C(=O)CCC1=O (some centres undefined)	17.5
C[N+](C)(C)CCOP(=O)(O)OP(=O)([O-])OC[C@H]1O[C@@H](n2ccc(N)nc2=O)[C@H](O)[C@@H]1O	6.59
CCNC(=O)[C@H]1O[C@@H](n2cnc3c(N)nc(NCCc4ccc(CCC(=O)O)cc4)nc32)[C@H](O)[C@@H]1O	-7.13
CCN(CC)c1ncnc2c1ncn2[C@@H]1O[C@H](COP(=O)(O)OP(=O)(O)C(Br)(Br)P(=O)(O)O)[C@@H](O)[C@H]1O	3.18
CC(C)CC(NP(=O)(O)O[C@@H]1O[C@@H](C)[C@H](O)[C@@H](O)[C@H]1O)C(=O)NC(Cc1c[nH]c2ccccc12)C(=O)O (some centres undefined)	21.6
NO	1.01
C=CC(C)=C[C@@]1(C)SC(=O)C(C)=C1O	6.81
CNC(=O)[C@H]1O[C@@H](n2cnc3c(NCc4cccc(I)c4)ncnc32)[C@H](O)[C@@H]1O	7.77
CCCCCCCC/C=C\CCCCCCCC(=O)NCCO	-0.254
COC(=O)c1c(C)[nH]c(C)c1C(=O)c1ccccc1Cc1ccccc1	-5.66
CC(C)NC[C@@H](O)c1ccc(O)c(O)c1	7.72
NCCCCCCCCCCN	4.19
CC(C)(C=O)Cc1cc(C(C)(C)C)c(O)c(C(C)(C)C)c1	-28.9

Compound	activity change, negative = inhibition [%]
COc1cccc(C(=O)NCCN2CCN(c3ccc(Cl)cc3)CC2)c1	-8.45
NC(=O)C1=CN(C2OC(COP(=O)(O)OP(=O)(O)OC[C@H]3O[C@@H](n4cnc5c(N)ncnc54)[C@H](OP(=O)(O)O)[C@@H]3O)C(O)C2O)C=CC1 (some centres undefined)	-0.804
C=C[C@@H]1CN2CC[C@@H]1C[C@H]2[C@H](O)c1ccnc2ccc(OC)cc12	-1.07
CO/S(=N\S(=O)(=O)c1ccc(Cl)cc1)c1ccc([N+](=O)[O-])cc1 (centres undefined)	1.2
COc1cc(SC)ccc1C(=O)N1CCC(Cc2ccccc2)CC1	17
CC1CN(S(=O)(=O)c2cccc3cnccc23)CCN1 (centres undefined)	-17.5
C[C@@H](CN1CCC(Cc2ccccc2)CC1)[C@@H](O)c1ccc(O)cc1	1.65
CC1(C)CCC=[N+]1[O-]	-2.33
OC[C@H]1O[C@@H](n2cnc3c(NC4CCCC4)ncnc32)[C@H](O)[C@@H]1O	2.55
COc1cc(C(O)CO)ccc1OS(=O)(=O)O (centres undefined)	-6.69
CC(=O)N[C@H](C(=O)O)C(C)(C)SN=O	10.2
N#C/C(=C\c1ccc(O)c(O)c1)C(=O)NCc1ccccc1	17.1
CCCCC#Cc1nc(NC)c2ncn([C@@H]3O[C@H](CO)[C@@H](O)[C@H]3O)c2n1	-5.86
NCCNC(=O)c1ncsc1-c1cccc(F)c1	-2
OC[C@H]1O[C@@H](n2cnc3c(Nc4ccccc4)ncnc32)[C@H](O)[C@@H]1O	-0.182
OC[C@H]1O[C@@H](n2cnc3c(NC4CCCCC4)ncnc32)[C@H](O)[C@@H]1O	-2.91
C[N+](C)(CCCCCC[N+](C)(C)CCCN1C(=O)c2cccc3cccc(c23)C1=O)CCCN1C(=O)c2cccc3cccc(c23)C1=O	-0.723
